NadD inh – NadD (S. aureus) enzyme inhibition; 0.78% of 360,000 active; inhibition, % at 20 µM; purified NadD enzyme, colorimetric absorbance read-out; in the data active = inhibition above about 26%
DAGLB inh – diacylglycerol lipase beta (human) inhibition. Q8NCG7. HEK293T DAGLB membrane lysate, EnzChek fluorogenic substrate. inhibition, % at 5.17 µM. 0.059% of 340,000 active; in the data active = inhibition above about 34%
bovine MsrA act – bovine methionine sulfoxide reductase A activation; purified bovine MsrA, absorbance read-out; activation, % at 10.6 µM; 0.3% of 360,000 active; in the data active = activation above about 7.5%
rCAG RNA binder – binds r(CAG) RNA repeats; r(CAG) RNA repeat, TO-PRO-1 dye displacement fluorescence; 1.3% of 370,000 active; inhibition, % at 3 µM;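 active = inhibition above the plate cutoff, the mean of all test compounds on that plate plus 3 SD, cut at about 35% in these data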;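 also: higher means more dye released from RNA so lower well fluorescence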
MsrA inh – bovine MsrA inhibition; purified bovine MsrA, absorbance read-out; inhibition, % at 15.5 µM; 0.75% of 360,000 active; in the data active = inhibition above about 4.5%
DSG3 Ab inh – inhibitors of pemphigus antibody binding to human desmoglein-3; P32926; DSG3-coupled beads, scFv-anti-DSG3-GFP binding, flow cytometry; active compounds read low; binding (percent of control), % at 10 µM; 0.48% of 310,000 active; AID 588358;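 active = binding more than 3 SD below its plate's average and above zero; inconclusive = below that plate limit but binding exactly zero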;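 also: hits lower antibody fragment binding to DSG3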
Target sequence (P32926 whole entry, looked up, the tested form may be a part): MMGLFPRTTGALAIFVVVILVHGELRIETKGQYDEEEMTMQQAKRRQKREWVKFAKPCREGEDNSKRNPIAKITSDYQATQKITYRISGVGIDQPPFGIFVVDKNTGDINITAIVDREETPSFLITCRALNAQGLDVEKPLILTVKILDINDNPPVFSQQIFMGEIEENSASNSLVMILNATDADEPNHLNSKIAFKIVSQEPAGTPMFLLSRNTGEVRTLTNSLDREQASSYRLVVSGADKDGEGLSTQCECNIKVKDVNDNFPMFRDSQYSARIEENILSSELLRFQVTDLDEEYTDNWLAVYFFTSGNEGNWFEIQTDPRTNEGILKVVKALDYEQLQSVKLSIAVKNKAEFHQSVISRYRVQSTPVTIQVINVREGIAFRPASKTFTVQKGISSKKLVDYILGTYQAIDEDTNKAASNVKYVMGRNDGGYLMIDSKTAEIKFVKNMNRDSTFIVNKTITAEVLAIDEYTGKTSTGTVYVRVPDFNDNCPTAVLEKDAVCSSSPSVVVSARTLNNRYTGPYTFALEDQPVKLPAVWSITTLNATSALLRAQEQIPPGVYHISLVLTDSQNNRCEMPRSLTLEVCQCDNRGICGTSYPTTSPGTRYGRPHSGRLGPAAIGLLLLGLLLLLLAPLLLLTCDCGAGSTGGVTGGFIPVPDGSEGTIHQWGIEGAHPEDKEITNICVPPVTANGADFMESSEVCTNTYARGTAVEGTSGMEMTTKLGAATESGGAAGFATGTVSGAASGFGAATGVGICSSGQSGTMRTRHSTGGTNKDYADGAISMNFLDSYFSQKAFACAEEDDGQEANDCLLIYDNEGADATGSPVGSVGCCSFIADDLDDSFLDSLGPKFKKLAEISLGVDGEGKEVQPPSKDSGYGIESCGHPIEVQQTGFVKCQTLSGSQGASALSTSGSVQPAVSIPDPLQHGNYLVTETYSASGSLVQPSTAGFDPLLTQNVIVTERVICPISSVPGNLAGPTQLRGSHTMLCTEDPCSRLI
rCAG bind conf – r(CAG) RNA repeat binding, confirmation | shares compounds with rCAG RNA binder | TO-PRO-1 dye displacement fluorescence | inhibition, % at 3 µM | 70% of 4,300 active | AID 652065;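 active = inhibition above a per-plate cutoff, the mean inhibition of sample wells plus 3 SD, cut at about 35% in these data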;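 also: loss of TO-PRO-1 fluorescence as compound displaces dye from 1x1 AA loop RNA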
dCAG dye counter – counter-screen for rCAG RNA binders: DNA CAG dye complex inhibitors | shares compounds with rCAG RNA binder | d(CAG) DNA oligo TO-PRO-1 dye displacement, fluorescence | inhibition, % at 3 µM | 94% of 4,300 active | AID 652068;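 active = inhibition above its plate's cutoff, the mean test-well inhibition plus 3 SD, cut at about 4.8% in these data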;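 also: hits displace the dye from DNA and so lower well fluorescence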
dCAG dye DR – counter-screen for rCAG binders: inhibitors of DNA CAG TO-PRO-1 complex | shares compounds with rCAG RNA binder | DNA CAG/GTC duplex TO-PRO-1 dye displacement fluorescence | IC50, µM | 20% of 250 active | AID 686960; in the data active = IC50 below about 10 µM
Each line names hits and unclear results; the compound was inactive in the other large screens (follow-up assays come after a bar, where shown). Hits are enriched below; roughly 3.2% of the tested compounds scored in any of these assays.

CCOc1ccc(CCNC(=O)c2cc3sccc3n2CC)cc1OC	none (no result: NadD inh, DAGLB inh, bovine MsrA act, MsrA inh, DSG3 Ab inh)
CC1=CCC[C@@H]2[C@@](C)(CC/C(C)=C/C(=O)O)[C@H](C)CC[C@@]12C	rCAG RNA binder 44.7 | rCAG bind conf 43.1 | dCAG dye counter 8.6
C[C@H](CO)N1C[C@H](C)[C@@H](CN(C)S(=O)(=O)c2ccccc2)Oc2ccc(NC(=O)CCC(F)(F)F)cc2C1=O	none (no result: DSG3 Ab inh)
Cc1ccc(S(=O)(=O)N2[C@@H](c3ccc(Cl)cc3)C(C(=O)O)=C[C@H]2CC2CCCC2)cc1	rCAG RNA binder 77 | rCAG bind conf 77 | dCAG dye counter 40
CC(=O)N1CCN(C2=NC(=O)N(c3ccc(Br)cc3)C(=O)C2)CC1	none (no result: NadD inh, DAGLB inh, bovine MsrA act, MsrA inh, DSG3 Ab inh)
Cc1cc(C)cc(-n2cccc2/C=C2/C(=N)N3C(=NC2=O)SN=C3S(C)(=O)=O)c1	rCAG RNA binder 88.9 | rCAG bind conf 87.6 | dCAG dye counter 61.4
O=C(Cn1cc2c(n1)CCCCC2)NCc1ccccc1	rCAG RNA binder 41 | rCAG bind conf inactive | dCAG dye counter inactive
COc1ccccc1-c1cnc(C(O)c2c(C)cc(C)cc2C)[nH]1 (stereo unspecified)	none (no result: DAGLB inh, DSG3 Ab inh)
CC(C)C(=O)N1CCC1(C)C(=O)Nc1ccc2cn[nH]c2c1 (stereo unspecified)	none (no result: DAGLB inh, DSG3 Ab inh)
COc1ccc(/C=C2\SC(=S)N(NS(=O)(=O)c3ccccc3)C2=O)c(OC)c1	rCAG RNA binder 39 | rCAG bind conf 74 | dCAG dye counter 34 | dCAG dye DR inactive
CC(C)(/C=N/O)/[N+]([O-])=C/c1ccco1	none (no result: DSG3 Ab inh)
Cc1cccc(NC(=O)CSc2nnc(-c3ccco3)c(-c3ccco3)n2)c1C	none (no result: rCAG RNA binder, MsrA inh, DSG3 Ab inh)
CCOC(=O)CC[C@@]1(C(=O)OCC)C[C@@H](CC(=O)N2CCOCC2)C(=O)N2CCCC=C21	none (no result: NadD inh, DAGLB inh, bovine MsrA act, MsrA inh, DSG3 Ab inh)
Cc1ccc(C(=O)N/N=C\c2cc3c(cc2Br)OCO3)cn1	none
O=C(O)Cn1cc(/C=C2/NC(=O)N(c3ccc(Cl)cc3)C2=O)c2ccccc21	rCAG RNA binder 61 | rCAG bind conf 62 | dCAG dye counter 21
Cc1ccc2sc(NNC(=O)C3=COCCO3)nc2c1C	rCAG RNA binder 51.0 | rCAG bind conf inactive | dCAG dye counter 5.8
O=C1NN(c2ccccc2)C(=O)/C1=C\c1cccc(OC(=O)c2cccs2)c1	rCAG RNA binder 37 | rCAG bind conf 68 | dCAG dye counter 28
Cc1ccc(Sc2ncccc2COC(=O)Nc2ccccc2)cc1	none (no result: DSG3 Ab inh)
CCN(C(=O)CN(C1=NC2CS(=O)(=O)CC2S1)c1ccc(OC)cc1)c1cccc(C)c1 (stereo unspecified)	none (no result: DAGLB inh, DSG3 Ab inh)
CCOC(=O)C1=C(C)N=c2s/c(=C3/C(=O)Nc4ccccc43)c(=O)n2C1c1ccc(C)cc1 (stereo unspecified)	rCAG RNA binder 43 | rCAG bind conf 53 | dCAG dye counter 22 | dCAG dye DR inactive
Fc1ccc(N/N=C/c2ccncc2)c(F)c1	none
COc1ccccc1-n1c(SCC(=O)Nc2ccccc2C)nc(O)cc1=O	rCAG RNA binder 40 | rCAG bind conf inactive | dCAG dye counter 5.9
O=C(Nc1sc2c(c1C(=O)O)CCCC2)c1ccc(Cl)cc1	rCAG RNA binder 69 | rCAG bind conf 50 | dCAG dye counter 14
COc1ccc(NC(=O)CSc2nc(O)cc(=O)n2-c2ccc(OC)cc2)cc1	rCAG RNA binder 40 (no result: DSG3 Ab inh) | rCAG bind conf inactive | dCAG dye counter 4.5
COc1ccccc1/C=C/C=N/NC(=O)CCn1nnc2ccccc21	none
COc1ccc(N(CC(=O)Nc2cc(Cl)ccc2OC)S(=O)(=O)c2c(C)[nH]c(=O)[nH]c2=O)cc1	rCAG RNA binder 49 | rCAG bind conf 39 | dCAG dye counter 13
